Pf growth 48h: P. falciparum growth inhibition at 48 hours (one generation). P. falciparum luciferase growth in erythrocytes, 48 h. Potency, µM (doses to about 28.7 µM), inactives show top-dose activity change, negative = inhibition, usual class: inhibitors. actives 5.9% (n = 310,000). AID 504832; also: potency is read from the fitted curve at half-maximal effect; % is scaled to controls: 0 for no effect and ±100 for the full control effect
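Growth was read as firefly luciferase luminescence after a 48 h, 37 C, 5% CO2 exposure of compounds to reporter-bearing P. falciparum cultures (0.1% parasitemia, 2% hematocrit final) in Albumax-supplemented RPMI 1640.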
Shiga inhibitor: Shiga toxin inhibition | inhibition, % at 38.7 µM | Vero cells, Shiga toxin protein synthesis inhibition reporter | actives 9.2% (n = 290,000); in the data active = inhibition mostly above about 28%, no sharp cut-off; inactive = mostly below about 43%; also: 0% is about no effect
CHX counter: counter-screen hit for Shiga toxin inhibitors, cycloheximide. cell reporter, cycloheximide protein synthesis inhibition counterscreen. max response, %. actives 12% (n = 300,000). AID 2314; in the data active = max response mostly above about 13%, no sharp cut-off; inactive = mostly below about 14%; also: read at 38.3 µM for the half of the compounds with a filed dose; 0% is about no effect
MARV entry inh: blocks Marburg virus binding to or entry into cells | Marburg virus pseudotyped entry inhibition, cell reporter | Potency, µM (titrated, usually from 37.8 µM), without a hit: at the top dose activity change, negative = inhibition, usual class: inhibitors | actives 1.8% (n = 300,000) | AID 540276; calls by dose curve; tested in HEK293 cells; also: potency is read from the fitted curve at half-maximal effect; % is scaled to controls: 0 for no effect and ±100 for the full control effect
Pf growth 96h: P. falciparum growth inhibition at 96 hours; actives 6.9% (n = 320,000); Potency, µM (doses to about 28.7 µM), inactives show at the top dose activity change, negative = inhibition, hits mostly inhibitors; P. falciparum luciferase reporter growth, 96 h; also: potency is read from the fitted curve at half-maximal effect; % is scaled to controls: 0 for no effect and ±100 for the full control effect
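P. falciparum expressing integrated firefly luciferase, in erythrocytes at 2% hematocrit, 0.05% parasitemia, incubated with compounds 96 h at 37 C, 5% CO2. Growth inhibition read as loss of luminescence; two-generation exposure targets delayed-death apicoplast inhibitors.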
LASV entry inh: inhibitors of Lassa virus binding or cell entry; Lassa virus pseudotype entry inhibition, cell reporter; actives 1.2% (n = 300,000); Potency, µM (series often up to 37.9 µM), for inactives: at the top dose activity change, negative = inhibition, hits mostly inhibitors; calls by dose curve; tested in HEK293 cells; also: potency is read from the fitted curve at half-maximal effect; % is scaled to controls: 0 for no effect and ±100 for the full control effect; nearly all actives have a fitted effect of over 50% in size
* = called active by the depositor; i = inactive; u = inconclusive; x = no result given; + = active, no number; [ ] = remark or other dose. Sampled rows, rich in hits. Any-hit rate of the full collection: about 19%. Unless noted, calls follow the shape of the dose curve; as a rule, active = well fitted inhibition curve with a large enough effect; inconclusive = small, poorly fitted or top-dose-only effect, or another doubt; inactive = no such curve, though single readings can be large or run the other way.

SMILES | Pf growth 48h | Shiga inhibitor | CHX counter | MARV entry inh | Pf growth 96h | LASV entry inh
CCN(CC)S(=O)(=O)c1ccc(N2CCOCC2)c(NC(=S)NC(=O)c2ccco2)c1 | 2.62µM* | -13.6 | 0.9 | u | 1.47µM* | u
COc1ccc(N=Nc2nc(-c3ccccc3)c(-c3ccccc3)[nH]2)cc1 | u | -2.9 | -3.3 | u | u | -5.2%
Cc1ccc(C)c(N(C(=O)CNC(=O)c2ccco2)C(C(=O)NC2CCCCC2)c2cccnc2)c1 (stereo unspecified) | -0.8% | -9.0 | -2.8 | -6.1%[46.1 µM] | u | u
CCOC(=O)c1sc(=S)n(-c2ccc(Cl)cc2)c1SC | u | -5.7 | -1.5 | 7.3% | 0.928µM* | -3.8%
O=C(Nc1ccc2ccccc2n1)c1ccccc1 | -3.3% | 66.4* | 49.2* | x | i | x
CC1CCN(c2nc3ccc(C(=O)NC(C)C)cc3s2)CC1 | x | x | x | 1.9%[46.1 µM] | x | 26.3%[46.1 µM]
CCOC(=O)c1cnc(SCc2cccc3ccccc23)nc1N | x | -10.4 | 4.3 | 16.2% | 4.65µM* | -2.7%
Cc1ccc(Nc2n[nH]c(C)c2[N+](=O)[O-])c(C)c1 | 52.3% | 44.1 | 18.7 | 4.7% | 39.0% | 5.6%
Cc1noc(C)c1COc1cccc(C(=O)N2CCc3ccccc32)c1 | u | -7.0 | 4.9 | u | -17.9% | u
CCc1nc2ccccc2n1CC(=O)Nc1cc(C)on1 | 54.0% | 8.2 | 8.0 | u | 4.65µM* | 23.9%[46.1 µM]
Cc1c(CCO)c(=O)[nH]n1S(=O)(=O)c1ccccc1 | 3.29µM* | -8.8 | -3.4 | 14.2%[46.1 µM] | -6.1% | -6.7%
CC/C(=N\N1CCCCC1)c1c(O)[nH]c(=O)[nH]c1=O | 10.4% | 17.4 | -1.9 | u | 0.2% | -17.1%
C=CCOC(=O)C1=C[C@H](c2cn(C(C)=O)c3ccccc23)[C@@H](CCCO)[C@H](OCC)O1 | u | -2.0 | -1.7 | x | 11.7µM* | x
Cn1c(=O)oc2cc(S(=O)(=O)NCCC(=O)N3CC=C(c4ccccc4)CC3)ccc21 | u | -9.1 | 12.1 | u | -8.1% | 0.4%
COc1cc(C2c3c(-c4ccccc4)n[nH]c3C(=O)N2c2ccc(C(=O)O)cc2)ccc1O (stereo unspecified) | x | -14.1 | -4.9 | -4.8% | u | x
CC(C)(C)[C@@H]1C=C(C(=O)NCc2ccccc2)O[C@H](OCc2ccc(CO)cc2)C1 | -11.5% | -10.4 | 1.7 | x | -16.4% | x
COc1ccccc1NS(=O)(=O)c1cc(C(=O)Nc2ccc(S(=O)(=O)Nc3onc(C)c3C)cc2)ccc1C | x | x | x | u | x | 12.2%
O=C(NCCCn1ccnc1)c1cccc(S(=O)(=O)Nc2ccc(Br)cc2)c1 | u | x | x | -6.4% | u | 5.5%
CCCCN(CC)Cc1c(C)[nH]c2c(ccc3ccccc32)c1=O | u | 12.4 | 4.5 | 4.8% | -10.0% | u
Fc1cc(F)cc(NC(=S)NN2CCOCC2)c1 | 7.7% | -3.0 | 1.4 | 11.2% | u | 7.6%
NS(=O)(=O)c1ccc(NC(=O)COC(=O)C2CCCCC2)cc1 | 5.9% | 40.2* | 33.2* | 14.0%[46.1 µM] | 39.2% | 2.4%
CCN(CC)c1ccc(NC(=S)NC(=O)C2CCC2)cc1 | -28.7% | 28.3 | 14.1 | 4.1%[46.1 µM] | 11.7µM* | -6.0%[46.1 µM]
Cc1ccn2c(NC3CCCC3)c(-c3cccs3)nc2c1 | 36.0% | 27.5* | 22.9* | -10.4%[46.1 µM] | 90.1% | 9.4%
CN1c2ccccc2C(=O)NC1c1ccc(Cl)cc1 (stereo unspecified) | -1.0% | 36.6 | 11.6* | 4.7% | 1.7% | 6.1%
CCO[C@@H]1OC(C(=O)N2CCCCCCC2)=C[C@H](c2cn(C(C)=O)c3ccccc23)[C@H]1CCCO | u | -18.3 | 0.7 | x | 10.4µM* | x
SMILES | Pf growth 48h | Shiga inhibitor | CHX counter | MARV entry inh | Pf growth 96h | LASV entry inh
COc1ccccc1C(=O)NCc1ccncc1 | 9.8% | -18.7 | -3.3 | 27.4% | -19.8% | 16.2%[14.3 µM]
Cc1cc(C)n2nc(-c3ccc(Cl)cc3)cc2n1 | 169.6% | 100.5* | 42.5* | x | 211.9% | x
CC/C(=N\N1CCCCCC1)c1c(O)n(-c2ccc(C)cc2)c(=O)[nH]c1=O | u | -4.6 | 18.5* | 11.2% | 2.08µM* | 0.398µM*
Nc1ccc2oc(C3CCCCC3)nc2c1 | 91.4% | 96.5* | 55.0* | u | u | 1.2%[46.1 µM]
C=CCn1c(O)c(C(CC)=NCc2cc(OC)cc(OC)c2)c(=O)[nH]c1=O | -9.4% | 2.5 | 1.8 | u | 55.1% | 5.8µM*
Cc1ccc(CNCc2cc3c(C(C)(C)C)nn(-c4ccccc4)c3[nH]c2=O)cc1 | 0.37µM* | 23.9 | 10.5 | u | x | u
CCc1c(C(=O)Nc2ccc(OC)c(Cl)c2)[nH]c(C)c1C(C)=O | 11.7µM* | 5.3 | -1.5 | u | -5.5% | -20.4%
C#CCOCCOCCOCCNc1nc(N2CCN(C(=O)[C@H](CCC(=O)O)n3cc(C(N)CC(C)C)nn3)CC2)nc(N2CCN(C(=O)[C@H](Cc3cc4ccccc4[nH]3)n3cc(C(N)CC(C)C)nn3)CC2)n1 (stereo partly specified) | 27.5% | -12.7 | -3.4 | x | 44.4% | x
Cc1ccn2cc(C(=O)Nc3cccc(C(=O)NC4CC4)c3)nc2c1 | -27.4% | x | x | u | u | u
Cc1c(C(=O)N/N=C/c2ccccc2)[nH]c2ccc(Cl)cc12 | 4.3% | 40.5* | 27.2* | x | u | x
CCOc1c(OC)ccc2c3c(c(=O)oc12)CCCC3 | x | -1.1 | 0.7 | 2.2% | -26.6% | 0.3%
COc1cccc(Cn2cnc3c(NS(=O)(=O)c4ccc(Cl)cc4)c(C)c(C)cc32)c1 | 13.1µM* | 2.8 | 0.6 | u | 4.65µM* | -16.5%
COc1ccc(C(=O)c2sc(Nc3ccccc3)nc2N)cc1OC | u | -6.7 | 0.8 | u | u | -27.7%
Cc1nccc2[nH]c(=O)c(C(=O)NCCCN(C)C3CCCCC3)cc12 | 6.2% | -1.8 | -2.4 | -1.3% | 14.3% | x
O=C(Nc1nnc(Cc2ccc(F)cc2)s1)Nc1ccccc1F | -4.5% | -3.5 | -1.7 | x | 11.7µM* | x
NCCc1nnc(SCc2ccccc2Cl)o1 | 0.0% | -11.5 | -1.9 | 4.6%[46.1 µM] | 56.9% | -18.2%
Cc1ccc(-c2nc3ccccc3o2)cc1NC(=O)Cc1cccs1 | -1.1% | 25.2 | 14.0 | 11.5% | 0.9% | 26.8%
Cn1c(SCC(=O)c2ccc3c(c2)OCCO3)nnc1C(F)(F)F | 80.9% | 34.4 | 21.6* | x | -6.3% | x
CCOC(=O)c1[nH]c(C)c(C(=O)NC2CCCC2)c1C | x | -12.6 | -3.0 | x | -4.2% | x
C/C(Cl)=C/Cc1c(C)[nH]c2ccc(C)cc2c1=O | 0.37µM* | 40.9 | 26.9* | 16.7% | 11.6% | 9.4%
Cc1ccccc1CC(=O)N1CCCC(CCC(=O)N2CCN(c3ccccn3)CC2)C1 (stereo unspecified) | u | -7.8 | -1.3 | u | 40.6% | -23.8%[46.1 µM]
Cc1cc(C)c(S(=O)(=O)NCC(=O)O)cc1C | -3.0% | -6.5 | -3.6 | 13.0% | x | 6.5%
COc1cccc(-c2nnc(SCC(=O)N3CCOCC3)o2)c1 | 46.9% | 31.7 | 22.1* | 11.4% | 11.7µM* | 2.1%
COc1cc(SC)ccc1C(=O)Nc1cccc(C)n1 | 88.0% | 83.8* | 33.1* | 10µM* | 5.1% | 8.91µM*
N#C/C(=C/c1ccccc1)C(=O)NCc1ccccc1 | 8.0% | -1.6 | 9.6 | -18.4%[46.1 µM] | 3.1% | x
COc1cc2nc(N3CCCN(C)CC3)nc(NC3CCN(Cc4ccccc4)CC3)c2cc1OC | x | x | x | u | x | 1.83µM*

Screening results (PubChem)
